From PubChem BioAssay AID1117319 (Southern Research Institute, 2015)
Values joined by “and” are separate entries in the source; they are usually repeats but may differ in a detail not shown here. Equal values may be shown once. In all, about 260,000 compounds went through this assay and about 1,500 (0.58%) were called active. Another 5% or so got no clear call; they are omitted.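 How the source made its calls: active means inhibition above a set limit at one or more doses, reproduced on every date tested; inconclusive means results disagree between test dates, or hit never tested in dose response; inactive means the rest.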 Not all results are given here. Potency and affinity values are given separately.

molecular target: Virion infectivity factor (Human immunodeficiency virus type 1 group M subtype B (isolate BH10)) + Virion infectivity factor (Human immunodeficiency virus type 1 group M subtype B (isolate BRU/LAI)) + Virion infectivity factor (Human immunodeficiency virus type 1 group M subtype B (isolate PCV12)) + Virion infectivity factor (Human immunodeficiency virus type 1 group M subtype B (isolate HXB2)) + DNA dC->dU-editing enzyme APOBEC-3G (Homo sapiens) (UniProt P69720+P69721+P69722+P69723+Q9HC16); experiment: inhibitors of Vif binding to APOBEC3G peptide, primary screen, biochemical, TR-FRET, GST-Vif 1-94, biotin-A3G peptide, dose response retest (AID 1117319); conditions: stronger effect = higher value;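 further: Vif residues 1-94 fused to GST binding biotinylated APOBEC3G peptide 110-148; 0% = full assay without inhibitor and 100% = GST in place of GST-Vif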

inhibition, inactive:
COc1ccc(OC)c(C2CC(=O)N3CN(c4ccc(C)c(Cl)c4)CSC3=C2C#N)c1 (centres undefined) 6.54%, COc1ccc(C2CC(=O)N3CN(c4ccc(C)c(Cl)c4)CSC3=C2C#N)cc1OC (centres undefined) 13%, C=CC1=CCN(S(=O)C(C)(C)C)[C@@H]1CCO (some centres undefined) -5.14%, O=C(NNS(=O)(=O)c1ccccc1)c1ccc(O)cc1 12.2%, C=CCN(C(=O)c1ccccn1)C(C(=O)NCc1ccccc1)c1ccccc1F (centres undefined) 6.79%, Cc1nc2sc(C(c3cccs3)N3CCC(C(N)=O)CC3)c(O)n2n1 (centres undefined) 4.3%, CCOC(=O)C1CCN(C(c2ccc(OC)c(OC)c2)c2sc3nc(C)nn3c2O)CC1 (centres undefined) -0.48%, COc1ccccc1/C=C/C=N/NC(=O)c1ccco1 -2.59%, COC(=O)c1cc(CSc2nc3ccccc3[nH]2)oc1C -2.28%, CCCN(CCC)C(=O)c1ccc2c(c1)OCO2 14.8%, CCN(C(=O)CCS(=O)(=O)c1ccc(Br)cc1)c1ccc2c(c1)OCO2 27.3%, COc1ccc(S(=O)(=O)NCC(=O)NCc2cc(=O)n(C)c(=O)n2C)cc1 -1.92%, O=c1[nH]c2ccccc2n2c(-c3ccncc3)nnc12 4.55%, O=c1[nH]c2ccccc2n2c(C(F)(F)F)nnc12 -5.29%, Cc1sc(N(C(=O)CCc2ccccc2)c2ccc(C(=O)O)cc2)nc1-c1ccccc1 -5.7%, COc1ccc(C(=O)NCCS(=O)(=O)NC2CCCC2)cc1 -8.13%, CC(=O)Cn1c(=O)oc2ccccc21 0.93%, CCOC(=O)c1c(C)[nH]c(C(=O)Cn2c(=O)oc3ccccc32)c1C -6.81%, Cc1ccccc1CS(=O)(=O)Cc1ccc(C(=O)NCCCN2CC(C)CC(C)C2)o1 (centres undefined) 28%, Cc1ccc(S(=O)(=O)NCCSCc2ccco2)cc1 -0.39%, COc1ccc(S(=O)(=O)NCCSCc2ccco2)cc1 24%, O=C1NC[C@@H](Cc2cccc3ccccc23)N(CC2CCCCC2)C1=O 5.43%, COc1ccc(/C=C2\C(=O)NCC(=O)N2Cc2ccccc2)cc1 -2.05%, CC1=C/C(=N\OS(=O)(=O)c2ccccc2)C(C)=CC1=O 19.9%, CC1=CC(=O)C=C(C)C1=NOS(=O)(=O)c1ccccc1 9.66%, Cc1cccc(NS(=O)(=O)c2nnc(NC(=O)CC(C)C)s2)c1 -2.78%, C=CCn1c(C)cc(-c2csc(NCC)n2)c1C 32.5%, CCCn1c(C)cc(-c2csc(N)n2)c1C 11.8%, COc1ccc(N2C3=C(CC4=C2CC(C)(C)CC4=O)C(=O)CC(C)(C)C3)cc1 24.6% and 5.22%, COc1ccc(-n2ccc(=O)c3c2CCCC3=O)cc1 9%, Nc1cc(=O)[nH]c(SCc2ccc(Cl)cc2Cl)n1 -1%, CCN(CC(=O)Nc1ccccc1C(F)(F)F)C(=O)Cn1c(=O)cnc2ccccc21 -3.46%, Cc1nc2sc3c(c2c(=O)o1)CCC3 11.5%, O=c1[nH]c2sc3c(c2c2nncn12)CCCC3 24.3%, Cc1cccnc1NC(=O)c1ccc(S(=O)(=O)N2CCCCCC2)cc1 -2.42%, Cc1ccc(CN2CCC[C@]3(N[C@H](c4ccc(C(F)(F)F)cc4)[C@@H]4C(=O)N(Cc5ccccc5)C(=O)[C@@H]43)C2=O)cc1 5.48%, Nc1nc2cc(S(=O)(=O)N3CCOCC3)ccc2o1 -2.39%, CCn1c2ccccc2c2nc3cc(S(=O)(=O)N4CCOCC4)ccc3nc21 2.64%, O=C(OCn1nnc2ccccc2c1=O)c1cccnc1Cl 0.6%, COc1nc(NCCC2=CCCCC2)nc(OC)n1 -1.44%, CCOC(=O)N1CCN(C(=O)c2cc(C)no2)CC1 -3.25%, CC(=O)N/C(=C\c1ccccc1)C(=O)OCC(=O)N(CC(C)C)c1c(N)n(Cc2ccccc2)c(=O)[nH]c1=O 4.02%, CC(C)CC(=O)Nc1ncc([N+](=O)[O-])s1 8.92%, COc1ccc(C(=O)OCC(=O)Nc2ncc([N+](=O)[O-])s2)cc1OC 5.33%, Cc1csc(NC(=O)CSc2nncn2C)n1 7.24%, O=C(COC(=O)c1cccc([N+](=O)[O-])c1)Nc1ncc(Br)s1 1.23%, C=CCn1c(SCC(=O)NCc2ccc3c(c2)OCO3)nc2scc(-c3ccccc3)c2c1=O -40.6%, Cc1ccsc1C(=O)Nc1nc2ccccc2[nH]1 -12.8%, COc1ccc(NC(=O)C2(c3ccc(NC(=O)c4ccc(OC)c(OC)c4)cc3)CCCC2)cc1 0.05%, O=C(Nc1ccc(Br)cn1)C1CCCN1S(=O)(=O)c1ccccc1 (centres undefined) 4.08%, CC1=CCC2C(=O)N(c3nc4ccccc4n3C)C(=O)C2C1 (centres undefined) 24.7%, Cc1cccc(N2C(=O)CC(N(O)c3ccccc3)C2=O)c1 (centres undefined) 3.45%, O=C(/C=C/c1cccs1)N1CCN(c2ccccc2)CC1 -0.91%, O=C(/C=C/c1cccs1)N1CCN(c2ccc(F)cc2)CC1 3.81%, COC(=O)CC1C(=O)NCCN1C(=S)NC(=O)c1ccccc1[N+](=O)[O-] (centres undefined) 13.4%, COc1ccc2c(c1)c(=O)oc1cc(OCC(=O)NC3CC3)ccc12 -2.02%, COc1ccc2c(c1)c(=O)oc1cc(OCC(=O)N3CCCC(C)C3)ccc12 (centres undefined) -1.48%, CCCOC(=O)c1ccc(NC(=O)c2ccccc2[N+](=O)[O-])cc1 -4.31%, CCN(CC)S(=O)(=O)c1ccc(C(=O)OC2CCCCC2CN(C)C)cc1 (centres undefined) -1.05%, COc1ccc(CCNS(=O)(=O)CCNC(=O)c2ccccc2)cc1 -6.03%, CC(/C=C/c1ccc(C)o1)=C\C(=O)O 2.74%, CC(/C=C/c1ccc(Cl)o1)=C\C(=O)O 27.4%, O=C1C2C3CCC(C3)C2C(=O)N1CNc1ccccc1 (centres undefined) -1.35%, Cc1ccc2[nH]c(=O)c(CN(C(=O)c3cccc([N+](=O)[O-])c3)C(C)(C)C)cc2c1 -6%, CN(Cc1ccccc1)S(=O)(=O)c1ccc(Cl)c(C(=O)NCCCN2CCOCC2)c1 -5.26%, CC1(OC(=O)CCc2ccccc2)C(=O)C=C2C=C(c3ccc(C#N)cc3)N(CC3CC3)C=C2C1=O (centres undefined) -1.42%, CC1(OC(=O)C2CCCC2)C(=O)C=C2C=C(c3ccsc3)N(C(CO)CO)C=C2C1=O (centres undefined) 15.2%, CC1(OC(=O)CCc2ccccc2)C(=O)C=C2C=C(c3ccc(C#N)cc3)N(C(CO)CO)C=C2C1=O (centres undefined) 0.31%, CC(C)CN1C=C2C(=O)C(C)(OC(=O)C3CCCC3)C(=O)C=C2C=C1c1ccsc1 (centres undefined) 28.7%, COc1ccc(-c2ccc(SCC(=O)N3CCOCC3)nn2)cc1OC 2.85%, COc1ccccc1OCCCC(=O)Nc1nnc(C2CCCO2)s1 (centres undefined) -0.39%, Cc1nn2c(=S)[nH]nc2[nH]c1=O 14.1%, Cc1n[nH]c(=S)n(/N=C/c2cccs2)c1=O -1.81%, COC(=O)[C@H]1C[C@@H]1[C@H](NC(=O)OCc1ccccc1)c1ccccc1 -8.43%, COC(=O)[C@H]1C[C@@H]1[C@H](NC(=O)[C@H]1C[C@@H]1[C@H](NC(=O)OCc1ccccc1)c1ccccc1)c1ccccc1 25.9%, Cc1ccc2cc3cc(C(=O)NCCCN4CCCC4)oc3nc2c1 -1.36%, O=C(O)C1=NN(c2ccccc2)C(=O)C1 13.7%, CC1=NN(c2cc(Cl)c(S(=O)(=O)O)cc2Cl)C(=O)C1 8.79%, COCCCn1c(SCC(N)=O)nnc1-c1ccccc1 2.76%, C=CCN1C(=O)/C(=C/c2ccsc2)SC1=S 21.3%, COc1ccc(CN(CC(=O)NC2CCCC2)C(=O)c2onc(C(N)=O)c2N)cc1 30.2%, COc1cccc(CN2C(=O)CN(C3CCCCC3)C(=O)C2c2ccc(F)cc2)c1 (centres undefined) 1.82%, Cc1ccc(OC(=O)c2cccnc2)cc1 -1.57%, CC1=CC(C)(C)Nc2ccc(OC(=O)c3ccco3)cc21 16.4%, CC1=CC(C)(C)Nc2ccc(OC(=O)CCN3C(=O)c4ccccc4C3=O)cc21 3.55%, CC1=CC(C)(C)Nc2ccc(OC(=O)CN3C(=O)c4ccccc4C3=O)cc21 19.2%, CC(Oc1ccccc1F)C(=O)/C=C/N(C)C (centres undefined) 5.44%, O=C(Nc1ccc(Oc2ccccc2)nc1)C1CCCCN1Cc1ccco1 (centres undefined) 9.99%, O=C(Nc1cccnc1)c1ccc(S(=O)(=O)c2ccccc2)cc1 -0.77%, O=C(NCc1ccccc1)C(=O)NCC1OCCCN1S(=O)(=O)c1cccs1 (centres undefined) -3.27%, NC(=O)Nn1c(CCC(=O)O)ccc1-c1ccc(F)cc1 4.46%, NC(=O)Nn1c(CCC(=O)O)ccc1-c1ccc(Cl)cc1 3.68%, Cc1nc(-c2cc(C#N)c(Sc3cccc(C(F)(F)F)c3)nc2C)cs1 -11.1%, COCCN(C(=O)COC(=O)c1cc2ccccc2cc1O)c1c(N)n(Cc2ccccc2)c(=O)[nH]c1=O 0.53%
